# This is part of a sample that, as a whole, favours compounds with a hit. Of some 79,000 tested, about 15% had one in any assay. A number with no mark means an inactive call. Active and inactive are the calls of the source. No stated cut-off is given here; in the data, active means growth inhibition above about 70%; inactive means the rest.
# How the values were obtained:
# [1] = NCI Yeast Anticancer Drug Screen. Data for the rad52 strain (AID 147);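 further: 0% = growth of vehicle-treated control cultures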; conditions: S. cerevisiae rad52 mutant growth inhibition, active compounds read high
# Outline: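 The repair-mutant yeast strain was incubated with compounds, then growth was read and inhibition derived relative to vehicle.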
# [2] = NCI Yeast Anticancer Drug Screen. Data for the wt1 strain (AID 149);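 further: 0% = growth of vehicle-treated wt1 cultures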; conditions: S. cerevisiae wt1 strain (SPY 50644) growth inhibition, active compounds read high
# Outline: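 wt1 strain grown with compound or vehicle; inhibition taken from the growth difference.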
# [3] = NCI Yeast Anticancer Drug Screen. Data for the rad50EPP+ strain (AID 151);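 further: 0% = growth of vehicle-treated control cultures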; conditions: S. cerevisiae rad50 mutant strain, active compounds read high
# Outline: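 Vehicle-normalised growth inhibition; rad50EPP+ yeast strain, altered in DNA damage repair, compound-treated.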
# [4] = NCI Yeast Anticancer Drug Screen. Data for the mgt1 strain (AID 153); conditions: S. cerevisiae mgt1 mutant growth inhibition, active compounds read high
# Outline: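 Vehicle-normalized growth inhibition is determined in mgt1 yeast, a strain selected for a defined alteration in DNA repair or cell cycle control.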
# [5] = NCI Yeast Anticancer Drug Screen. Data for the rad50 strain (AID 155);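 further: 0% = growth of vehicle-only cultures of the same strain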; conditions: S. cerevisiae rad50 strain growth inhibition, active compounds read high
# Outline: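 DNA repair mutant yeast, compound exposure, growth read-out; inhibition is taken relative to vehicle.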
# [6] = NCI Yeast Anticancer Drug Screen. Data for the mec2-1 strain (AID 157); conditions: S. cerevisiae mec2-1 strain, active compounds read high
# Outline: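 Mutant yeast (mec2-1) grown with compound; growth inhibition relative to vehicle control reported.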
# [7] = NCI Yeast Anticancer Drug Screen. Data for the rad14 strain (AID 159);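 further: 0% = growth of vehicle-treated control cultures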; conditions: S. cerevisiae rad14 strain growth inhibition, active compounds read high
# Outline: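 DNA repair-defective yeast, compound-exposed; % growth inhibition derived by comparison with vehicle-treated controls.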
# [8] = NCI Yeast Anticancer Drug Screen. Data for the sgs1 mgt1 strain (AID 161);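 further: 0% = growth of cultures given vehicle only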; conditions: S. cerevisiae sgs1 mgt1 strain, active compounds read high
# Outline: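 Yeast cells carrying a defined DNA-repair defect were exposed to test compounds. Growth inhibition was measured relative to vehicle-treated controls.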
# [9] = NCI Yeast Anticancer Drug Screen. Data for the CLN2oe strain (AID 163);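 further: 0% = growth of vehicle-only control cultures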; conditions: S. cerevisiae CLN2oe strain, active compounds read high
# Outline: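 Compounds are applied to yeast harbouring a defined cell-cycle control change; reduced growth compared with vehicle-treated controls gives the value.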
# [10] = NCI Yeast Anticancer Drug Screen. Data for the cln2 rad14 strain (AID 165);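 further: 0% = growth equal to vehicle treated cultures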; conditions: S. cerevisiae cln2 rad14 strain, active compounds read high
# Outline: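 Readout is yeast growth inhibition versus vehicle-treated controls, using a strain with cln2 and rad14 alterations exposed to compound.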
# [11] = NCI Yeast Anticancer Drug Screen. Data for the bub3 strain (AID 167); conditions: S. cerevisiae bub3 mutant strain, active compounds read high
# Outline: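 In this screen, a yeast mutant lacking normal mitotic checkpoint function is challenged with compound. Relative growth versus vehicle gives the inhibition value.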
# [12] = NCI Yeast Anticancer Drug Screen. Data for the wt2 strain (AID 169);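 further: 0% = growth of vehicle-treated yeast cultures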; conditions: S. cerevisiae wt2 strain growth inhibition, active compounds read high
# Outline: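 Against vehicle-treated controls, the growth of yeast exposed to each compound was compared, and the inhibition was recorded.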
# [13] = NCI Yeast Anticancer Drug Screen. Data for the mlh1 strain (AID 171);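 further: 0% = growth of vehicle-treated control cultures of the same strain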; conditions: S. cerevisiae mlh1 strain growth inhibition, active compounds read high
# Outline: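 Measured: yeast growth. Reference: vehicle-treated controls. Organism: strain with a defined alteration affecting DNA damage repair or cell cycle control, treated with compound.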
# [14] = NCI Yeast Anticancer Drug Screen. Data for the sgs1 strain (AID 173);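 further: 0% = growth of vehicle-only control cultures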; conditions: S. cerevisiae sgs1 mutant, active compounds read high
# Outline: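 Each compound was added to cultures of the altered yeast strain. Growth was recorded, and inhibition was derived by comparison with vehicle controls.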
# [15] = NCI Yeast Anticancer Drug Screen. Data for the mlh1 rad18 strain (AID 175); conditions: S. cerevisiae mlh1 rad18 strain growth inhibition, active compounds read high
# Outline: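 Genetically defined yeast (DNA repair-deficient) exposed to compounds; growth inhibition determined relative to vehicle.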
# [16] = NCI Yeast Anticancer Drug Screen. Data for the rad18 strain (AID 177); conditions: S. cerevisiae rad18 mutant growth inhibition, active compounds read high
# Outline: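 Vehicle-treated cultures served as the baseline for scoring compound-induced growth inhibition in DNA-repair-mutant yeast.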
# [17] = at 5.0 µM (retest, dose inferred, filed as 0.5)
# [18] = at 50.0 µM (retest, dose inferred, filed as 5.0)
compound,measurement,setting,value
c1cc2c(cc1C1OC[C@H]3[C@@H](c4ccc5c(c4)OCO5)OC[C@@H]13)OCO2 (stereo partly drawn),growth inhibition,[1]; at 1.2 µM,-9%
same,growth inhibition,[1]; at 3.7 µM,-16%
same,growth inhibition,[1]; at 11.0 µM,-3%
same,growth inhibition,[1]; at 33.0 µM,-1%
same,growth inhibition,[1]; at 100.0 µM,-6%
same,growth inhibition,[2]; at 1.2 µM,-1%
same,growth inhibition,[2]; at 3.7 µM,-6%
same,growth inhibition,[2]; at 11.0 µM,1%
same,growth inhibition,[2]; at 33.0 µM,-20%
same,growth inhibition,[2]; at 100.0 µM,-8%
same,growth inhibition,[3]; at 1.2 µM,-7%
same,growth inhibition,[3]; at 3.7 µM,-16%
same,growth inhibition,[3]; at 11.0 µM,3%
same,growth inhibition,[3]; at 33.0 µM,16%
same,growth inhibition,[3]; at 100.0 µM,2%
same,growth inhibition,[4]; at 1.2 µM,-4%
same,growth inhibition,[4]; at 3.7 µM,-9%
same,growth inhibition,[4]; at 11.0 µM,-2%
same,growth inhibition,[4]; at 33.0 µM,-5%
same,growth inhibition,[4]; at 100.0 µM,-5%
same,growth inhibition,[5]; at 1.2 µM,-16%
same,growth inhibition,[5]; at 3.7 µM,-19%
same,growth inhibition,[5]; [17],2%
same,growth inhibition,[5]; at 11.0 µM,-16%
same,growth inhibition,[5]; at 33.0 µM,-22%
same,growth inhibition,[5]; [18],3%
same,growth inhibition,[5]; at 50.0 µM,15.3%
same,growth inhibition,[5]; at 100.0 µM,8%
same,growth inhibition,[6]; at 1.2 µM,-2%
same,growth inhibition,[6]; at 3.7 µM,-4%
same,growth inhibition,[6]; [17],2%
same,growth inhibition,[6]; at 11.0 µM,-4%
same,growth inhibition,[6]; at 33.0 µM,-5%
same,growth inhibition,[6]; [18],8%
same,growth inhibition,[6]; at 50.0 µM,-0.6%
same,growth inhibition,[6]; at 100.0 µM,-1%
same,growth inhibition,[7]; at 1.2 µM,1%
same,growth inhibition,[7]; at 3.7 µM,6%
same,growth inhibition,[7]; at 11.0 µM,17%
same,growth inhibition,[7]; at 33.0 µM,26%
same,growth inhibition,[7]; at 100.0 µM,28%
same,growth inhibition,[8]; [17],7%
same,growth inhibition,[8]; [18],20%
same,growth inhibition,[8]; at 50.0 µM,60%
same,growth inhibition,[9]; at 1.2 µM,-7%
same,growth inhibition,[9]; at 3.7 µM,-9%
same,growth inhibition,[9]; at 11.0 µM,-10%
same,growth inhibition,[9]; at 33.0 µM,-9%
same,growth inhibition,[9]; at 100.0 µM,-7%
same,growth inhibition,[10]; [17],-2%
same,growth inhibition,[10]; [18],-8%
same,growth inhibition,[10]; at 50.0 µM,10.8%
same,growth inhibition,[11]; at 1.2 µM,14%
same,growth inhibition,[11]; at 3.7 µM,26%
same,growth inhibition,[11]; [17],70% (active)
same,growth inhibition,[11]; at 11.0 µM,37%
same,growth inhibition,[11]; at 33.0 µM,46%
same,growth inhibition,[11]; [18],83% (active)
same,growth inhibition,[11]; at 50.0 µM,75.8% (active)
same,growth inhibition,[11]; at 100.0 µM,39%
same,growth inhibition,[12]; at 1.2 µM,-1%
same,growth inhibition,[12]; at 3.7 µM,2%
same,growth inhibition,[12]; at 11.0 µM,7%
same,growth inhibition,[12]; at 33.0 µM,24%
same,growth inhibition,[12]; at 100.0 µM,12%
same,growth inhibition,[13]; at 1.2 µM,-16%
same,growth inhibition,[13]; at 3.7 µM,-8%
same,growth inhibition,[13]; at 11.0 µM,-8%
same,growth inhibition,[13]; at 33.0 µM,-8%
same,growth inhibition,[13]; at 100.0 µM,-6%
same,growth inhibition,[14]; at 1.2 µM,-16%
same,growth inhibition,[14]; at 3.7 µM,-11%
same,growth inhibition,[14]; at 11.0 µM,3%
same,growth inhibition,[14]; at 33.0 µM,9%
same,growth inhibition,[14]; at 100.0 µM,15%
same,growth inhibition,[15]; [17],7%
same,growth inhibition,[15]; [18],17%
same,growth inhibition,[15]; at 50.0 µM,27.6%
same,growth inhibition,[16]; at 1.2 µM,-10%
same,growth inhibition,[16]; at 3.7 µM,-6%
same,growth inhibition,[16]; at 11.0 µM,-4%
same,growth inhibition,[16]; at 33.0 µM,-8%
same,growth inhibition,[16]; at 100.0 µM,-11%
